Results on 35 compounds are retold here after PubChem BioAssay (NCI).

The structures appear in SMILES notation. About 83,000 compounds went through this panel and 20% of them were active in at least one assay; those are over-represented in the sample as a whole.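 Single-concentration screen, 48 h exposure, 96-well plates. Endpoint: percent growth. Below 10 = active.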 A number with no mark means an inactive call. Activity calls are given as the source filed them.

One assay deals with OVCAR-8 ovarian. Nature of the assay: NCI-60 one-dose screen, 48 h (100 = growth as untreated, 0 = no growth, -100 = all killed). Particulars: 1 µM.
On to `CC/C(=C(/c1ccc(O)cc1)c1ccc(OCCN(C)C(=O)CCOCCNC(=O)Cc2ccc3c(c2)CN([C@@H]2CCC(=O)NC2=O)C3=O)cc1)c1ccccc1`, for which the growth was 87.8%.
Turning to `CC/C(=C(/c1ccc(O)cc1)c1ccc(OCCN(C)C(=O)COCCOCCNC(=O)Cc2ccc3c(c2)CN([C@@H]2CCC(=O)NC2=O)C3=O)cc1)c1ccccc1`, the growth was 93.9%.
In the case of `CC/C(=C(\c1ccc(O)cc1)c1ccc(OCCNC)cc1)c1ccccc1`, the growth is 104%.
With `CC/C(=C(\c1ccc(O)cc1)c1ccc(OCCN(C)C(=O)CCOCCNC(=O)c2ccc3c(c2)CN([C@@H]2CCC(=O)NC2=O)C3=O)cc1)c1ccccc1`, the growth was 103%.

Staying with this assay, now noted: 10 µM.
Take `CC/C(=C(/c1ccc(O)cc1)c1ccc(OCCN(C)C(=O)CCOCCNC(=O)Cc2ccc3c(c2)CN([C@@H]2CCC(=O)NC2=O)C3=O)cc1)c1ccccc1`: the growth is 34.7%.
Turning to `CC/C(=C(/c1ccc(O)cc1)c1ccc(OCCN(C)C(=O)COCCOCCNC(=O)Cc2ccc3c(c2)CN([C@@H]2CCC(=O)NC2=O)C3=O)cc1)c1ccccc1`, the growth was 21.9%.
On the same count and under the same terms, next, `CC/C(=C(\c1ccc(O)cc1)c1ccc(OCCNC)cc1)c1ccccc1`: 97.3%.
Same read-out and setting: then `CC/C(=C(\c1ccc(O)cc1)c1ccc(OCCN(C)C(=O)CCOCCNC(=O)c2ccc3c(c2)CN([C@@H]2CCC(=O)NC2=O)C3=O)cc1)c1ccccc1`, with 77.6%.

Staying with this assay, now noted: 10 µM unless noted.
Turning to `O=C(Nc1ccc(S(=O)(=O)N2CCCCC2)cc1)C(Cl)Cl`, the growth is 111%.
The same measure, in the same setting: next, `O=C(c1ccc(Cl)cc1)C1[C@H](c2ccccc2Cl)[C@@H](c2ccccc2)NC12C(=O)Nc1ccccc12` (some centres undefined): -31% (active); `O=C(c1ccc(O)cc1)C1[C@H](c2ccc(Cl)cc2)[C@@H](c2ccccc2)NC12C(=O)Nc1ccccc12` (some centres undefined): 12.5%; `Cc1ccc2nc(SCc3ccccc3F)n(-c3ccccc3)c(=O)c2c1`: 100%.
As to `CCCCNc1ccc2c3c(cccc13)C(=O)N(NCC(O)COc1ccc3c(C)cc(=O)oc3c1)C2=O` (centres undefined), the growth is 91.2%.
`c1n[nH]cc1-c1nc2ccc3[nH]ncc3c2c2c1CC1(CC2)COC1`: the growth was 52%.
On the same count and under the same terms, then `CCN1CCN(Cc2ccc(C(=O)Nc3cccc(Nc4ccc5c(OC)cccc5n4)c3)cc2C(F)(F)F)CC1`, with -66.1% (active); and `O=C(NN1C(=O)/C(=C/C=C/c2ccc([N+](=O)[O-])o2)SC1=S)c1ccc([N+](=O)[O-])cc1`, with -75.5% (active); and `C=CCn1c(O)c(N=Nc2nc(-c3cc4ccccc4oc3=O)cs2)c2ccccc21`, with 80.9%.
As to `CCCCCCCCCCCCCCCCCC(=O)Nc1ccc(OC)cc1`, the growth is 112%.
On the same count and under the same terms, then `Cn1cc(-c2cc(N)n3nc(-c4c[nH]c5ccc(Cl)cc45)cc3n2)c2cc(Br)cnc21`, with -60.1% (active); and `COC(=O)c1ccc(-c2c(-c3ccccc3)c(F)c3oc(C(=O)OC)c(N)c3c2-c2ccccc2)cc1`, with 105%.
The same measure, in the same setting: then `COc1ccc(-c2nc3ccccc3n2CC(=O)N=Nc2c(O)[nH]c3ccc(Br)cc23)cc1`, with 71.1%; and `O=C(N/N=C/c1c[nH]c2ccccc12)Nc1ccccc1Cl`, with -7.94% (active); and `COc1ccc(CCC2NCCc3c(Br)c4c(c(OC)c32)OCO4)cc1` (centres undefined), with 27.9%.
Still for that read-out and setting: then `CN(C)c1nc(NCCNS(=O)(=O)c2ccc(C(=O)/C=C/c3ccc(Cl)cc3)cc2)nc(N2CCOCC2)n1`, with 12.8%; and `COc1ccccc1NC(=O)N/N=C/c1c[nH]c2ccccc12`, with 19.3%.
Turning to `O=C1/C(=C/c2cnc(-c3ccccc3)s2)SC(=S)N1Cc1ccc2c(c1)OCO2`, the growth is 67.6%.
Same read-out and setting: next, `N#CC1=C(c2cccs2)Nc2c(c(-c3ccccc3)nn2-c2ccccc2)C12C(=O)Nc1ccccc12` (centres undefined): 24.2%.
Consider `COc1ccc2[nH]c(=O)cc(-n3ncc(C(=O)/C=C/c4cc(OC)c(OC)c(OC)c4)c3C)c2c1`, for which the growth was 14.5%.
As to `C[C@H](NC(=O)c1ccc2c(-c3ccc(C(F)(F)F)cc3)cccc2c1)c1ccccn1`, the growth is 44.7%.
On the same count and under the same terms, then `Cn1cc(Nc2ncnc(-c3ccc(N4CCCC4)c(C#N)c3)n2)cn1`, with 84.4%; and `CCCCCCCCc1cccc(CC(=O)Nc2ccc(C)cc2C(=O)O)c1`, with 45.6% [25 µM]; and `O=C1CCC(N2C(=O)c3cccc(NCCCCCC(=O)N4CCN(c5ccc6nc7c(nc6c5C(F)(F)F)C(=O)c5ncccc5C7=O)CC4)c3C2=O)C(=O)N1` (centres undefined), with -53.3% (active).
Same read-out and setting: next, `CN1C(=O)/C(=C\C(=O)c2cc3ccccc3oc2=O)c2ccccc21`: 47.3%; `Cc1ccc2nc(NC(=O)Nc3cccc(Cl)c3)sc2c1`: 107%; `O=C1Nc2ccccc2/C1=C\c1ccc(OCC(=O)c2ccc(Br)cc2)cc1`: 69.6%.
With `COc1ccc2[nH]cc(-c3cc(N)n4nc(-c5c[nH]c6ccccc56)cc4n3)c2c1`, the growth was -43.9% (active).
In the case of `Cn1cc(-c2cc(N)n3nc(-c4c[nH]c5ccc(Cl)cc45)cc3n2)c2cccnc21`, the growth was -76.2% (active).
`Cc1ccc(-c2cc(C(=O)N=Nc3c(O)[nH]c4ccc(F)cc34)c3ccccc3n2)cc1`: the growth is 16.8%.
`O=C(NN1C(=O)/C(=C/C=C/c2ccc([N+](=O)[O-])o2)SC1=S)c1ccncc1`: the growth was -37.2% (active).
